Experimental data as given in PubChem BioAssay.

target: Torsin-1A (Homo sapiens) (UniProt O14656); assay: torsin A binders from cell lysate, primary screen, small-molecule microarray, wild-type, 635/667 nm (AID 1149); conditions: COS7 hTOR1A-WT lysate, 635 nm fluorescence, higher = more signal
Sequence (O14656 whole entry, looked up): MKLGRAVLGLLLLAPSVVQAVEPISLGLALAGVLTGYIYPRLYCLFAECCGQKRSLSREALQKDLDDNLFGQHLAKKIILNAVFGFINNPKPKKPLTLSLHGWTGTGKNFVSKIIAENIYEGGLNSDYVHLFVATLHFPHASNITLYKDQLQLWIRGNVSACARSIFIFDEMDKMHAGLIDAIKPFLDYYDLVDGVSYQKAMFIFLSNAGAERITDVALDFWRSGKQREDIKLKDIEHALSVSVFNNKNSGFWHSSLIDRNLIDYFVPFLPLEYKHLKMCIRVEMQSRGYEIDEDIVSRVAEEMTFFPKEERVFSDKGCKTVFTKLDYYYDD

Compound	composite z-score
CC(C)[Si](C#C[Si](C(C)C)(C(C)C)C(C)C)(O[C@H](C)c1cn(Cc2cccc(Cl)c2)nn1)C(C)C	0.781
CC(C)(C)OC(=O)CC[C@]1(C(=O)N2CCCCC2)N=C(c2ccc(OCCCO)cc2)O[C@H]1c1ccccc1CN=[N+]=[N-]	0.635
CCOC(=O)C[C@H]1[C@H](OC(=O)Cc2ccc3c(c2)OCO3)[C@@H](NC(=O)c2ccccc2)c2cc(OCCCO)ccc2N1C(=O)c1ccc2ccccc2n1	0.0426
CC(C)CCC[C@@H](C)[C@H]1CC[C@@]2(C)C3=C(CC[C@]12C)[C@@]1(C)CC[C@H](OC(=O)c2ccc(N)cc2)C(C)(C)C1CC3 (stereo not given in full)	0.315
C=CCC(OC(C)=O)[C@@H]1[C@@H](N(Cc2cccc3ccccc23)C(=O)c2ccc(C)cc2)c2cc(OCCCO)ccc2N1C(=O)c1ccc2ccccc2c1 (stereo not given in full)	0.196
COC(=O)C(CC#Cc1ccc2c(c1)[C@]1(C(=O)N2)[C@H](c2ccccc2OCCO)N2[C@H](c3ccccc3)[C@H](c3ccccc3)OC(=O)[C@H]2[C@@H]1C(=O)Nc1nc2ccccc2s1)C(=O)OC	0.283
C=CCOC(=O)[C@@H]1[C@H]2C(=O)O[C@H](c3ccccc3)[C@H](c3ccccc3)N2[C@H](c2ccc(OCCOC(=O)[C@@H]3C[C@@H]4C(=O)N5CCC[C@H]5C(=O)N4[C@@H]3c3cccc(OCCO)c3)cc2)[C@@]12C(=O)Nc1ccc(I)cc12	0.85
COc1ccc(C(=O)Nc2ccc(CN3C(=O)[C@]4(O[C@H](CCn5cc([C@H](O)c6ccccc6)nn5)[C@@H]([Si](C)(C)c5ccc(OC)cc5)[C@@H]4C)c4ccccc43)cc2)cc1	0.33
CN(C)C(=O)[C@@]1(CCC(=O)OC(C)(C)C)N=C(c2ccc(OCCCO)cc2)O[C@H]1c1ccccc1N=[N+]=[N-]	1.76
COCCOC(=O)N1C(=O)[C@@]2(c3cc(C#CCCO)ccc31)[C@H](C(=O)NC[C@H](O)c1ccccc1)[C@H]1C(=O)O[C@H](c3ccccc3)[C@H](c3ccccc3)N1[C@@H]2c1ccccc1OCCO	1.19
COc1ccc([Si](C)(C)[C@H]2[C@H](CCO)O[C@@]3(C(=O)N(Cc4cccc(N5CCOC5=O)c4)c4ccccc43)[C@@H]2C)cc1	-0.0637
CN(C)CCCC[C@@H]1NC(=O)[C@H]2C[C@@H](C(=O)NCCCCCCNC(=O)CS)[C@@H](c3ccc(O)cc3)N2C1=O	1.13
CC(C)=CCCC(C)=CC(O)C1C=CC2C(=O)N(c3ccccc3)C(=O)C2N1Nc1ccc([N+](=O)[O-])cc1 (stereo not given)	0.383
COC(=O)[C@@]1(Cc2ccc(OC)cc2)[C@H]2c3cc(C(=O)N(C)C)n(Cc4cc(F)c(F)c(F)c4)c3C[C@H]2CN1C(=O)c1ccccc1	-0.312
COCCOC(=O)N1C(=O)[C@@]2(c3cc(C#CCC(C(=O)OC)C(=O)OC)ccc31)[C@H](C(=O)N1CCCCCCC1)[C@H]1C(=O)O[C@H](c3ccccc3)[C@H](c3ccccc3)N1[C@@H]2c1ccc(O)cc1	1.41
[N-]=[N+]=Nc1ccccc1[C@H]1OC(c2ccc(OCCCO)cc2)=N[C@@]1(Cc1ccccc1)C(=O)NCc1ccccc1	0.104
COC(=O)C(CC#Cc1ccc2c(c1)[C@]1(C(=O)N2)[C@H](c2ccc(O)cc2)N2[C@H](c3ccccc3)[C@H](c3ccccc3)OC(=O)[C@H]2[C@@H]1C(N)=O)C(=O)OC	-1.15
C=CCNC(=O)[C@H]1[C@@H]2C(=O)O[C@@H](c3ccccc3)[C@@H](c3ccccc3)N2[C@@H](c2ccc(OCCO)cc2)[C@]12C(=O)N(C(=O)OCCOC)c1ccc(C#CC3=CCCCC3)cc12	0.689

Compound	composite z-score
COC(=O)[C@@]1(Cc2ccccc2)[C@H]2c3cc(C(=O)N(C)C)n(Cc4ccccn4)c3C[C@H]2CN1C(=O)c1ccccc1	-0.208
O=C(Nc1cc(Br)ccc1C(=O)NCc1cccc(O)c1)c1ccccc1	0.476
NCCCCCCNC(=O)[C@H]1C[C@H]2C(=O)N3CCC[C@H]3C(=O)N2[C@H]1c1ccc(O)cc1	0.624
C#CCNS(=O)(=O)N(C)C	0.073
CCCC=C(CCC)[C@@H](NS(=O)(=O)CC)c1ccccc1	0.252
CN(C)CCCCCCNC(=O)[C@@H]1C[C@@H]2C(=O)NCC(=O)N2[C@@H]1c1ccc(O)cc1	0.97
NC(=O)NCC#Cc1ccc2c(c1)[C@]1(C(=O)N2)[C@H](c2ccc(O)cc2)N2[C@H](c3ccccc3)[C@H](c3ccccc3)OC(=O)[C@H]2[C@@H]1C(N)=O	-1.49
COCCCNC(=O)[C@@]1(C)c2ccccc2C(=O)N(c2ccc(C)cn2)[C@H]1c1ccc(CO)cc1	0.152
COCCCNC(=O)[C@]1(Cc2ccccc2)N=C(c2ccc(OCCCO)cc2)O[C@@H]1c1ccccc1N=[N+]=[N-]	1.04
CCCC=C(CCC)[C@@H](NC(=O)Cc1ccccc1)c1ccc(C(=O)OC)cc1	-0.0377
COc1ccc([Si](C)(C)[C@@H]2[C@@H](CCO)O[C@]3(C(=O)N(Cc4ccccc4)c4ccc(N5CCCCC5=O)cc43)[C@H]2C)cc1	-0.121
COc1ccc(CCNC(=O)[C@@H]2c3ccccc3C(=O)N(Cc3ccccc3)[C@H]2c2ccc(CO)cc2)cc1	-0.447
O=C(CS)NCCCCCNC(=O)[C@@H]1C[C@@H]2C(=O)N3CCC[C@H]3C(=O)N2[C@@H]1c1ccc(O)cc1	0.99
COC(=O)[C@]1(Cc2ccccc2CN=[N+]=[N-])N=C(c2ccc(OCCCO)cc2)O[C@@H]1c1ccccc1	-2.51
COc1ccc([Si](C)(C)[C@@H]2[C@@H](CC(=O)N(CCO)Cc3ccccc3)O[C@]3(C(=O)N(Cc4ccc(N5CCOC5=O)cc4)c4ccccc43)[C@H]2C)cc1	0.436
[N-]=[N+]=NCc1ccccc1C[C@]1(C(=O)NCCN2CCOCC2)N=C(c2ccc(OCCCO)cc2)O[C@H]1c1ccccc1	1.39
COC(=O)[C@H]1N=C(c2ccc(OCCCO)cc2)O[C@H]1c1ccccc1CN=[N+]=[N-]	-1.66
